# Experimental data: PubChem BioAssay (NCATS)
# Inconclusive results are not listed. Where a call stands in place of a potency, no number is given. Activity calls are given as the source filed them. Unless noted, the call rests on the fitted dose curve; in most records, active means well fitted curve in the direction sought with a large enough effect; inconclusive means small, poorly fitted or top-dose-only effect, or another doubt; inactive means no such curve, though single readings can be large; an effect the other way counts as inactive or inconclusive.
# Columns and labels:
# [1] = Quantitative high throughput screen for delayed death inhibitors of the malarial parasite plastid, 48 hour incubation (AID 488752); settings: Plasmodium falciparum growth; series mostly up to 28.7 µM; further: nearly all actives have a fitted effect of over 65% in size; further: potency means the concentration at half of the fitted maximal effect
# Method in brief: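 Readout is firefly luciferase luminescence from a reporter integrated into the parasite genome, with lower signal taken as inhibited growth. Infected red cells (0.1% parasitemia, 2% hematocrit final) are cultured with compound for one 48 h cycle at 37 C.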
# [2] = biological target: Thioredoxin reductase 1, cytoplasmic (Rattus norvegicus) (UniProt O89049); experiment: qHTS Assay for Substrates of Mammalian Selenoprotein Thioredoxin Reductase 1 (TrxR1) (AID 488772); settings: purified TrxR1, NADPH consumption substrate assay; series mostly up to 57.1 µM;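 further: NADPH fluorescence in the first read after selenite addition and not the 8 min delta; a drop in NADPH fluorescence below the no-compound background marks a TrxR1 substrate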
# Method in brief: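 Quantitative HTS in Tris-HCl buffer at pH 7.5 with EDTA and Tween-20, using rat TrxR1, 400 uM NADPH and 400 uM selenite (final). A fall in initial NADPH fluorescence relative to background marked substrate behaviour.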
# [3] = biological target: Thioredoxin reductase 1, cytoplasmic (Rattus norvegicus) (UniProt O89049); experiment: qHTS Assay for Inhibitors of Mammalian Selenoprotein Thioredoxin Reductase 1 (TrxR1) (AID 488773); settings: purified TrxR1 enzyme activity; Potency: inhibition; series mostly up to 57.1 µM;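 further: drop in NADPH fluorescence over an 8 min run after selenite addition; nearly all actives have a fitted effect of over 40% in size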
# Method in brief: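 Steps: enzyme (90 nM) plus NADPH (400 uM final), 5 min at ~22 deg C; compound added, 15 min; selenite (400 uM final) added; fluorescence followed for 8 min. Concentration-response curves derived from the normalized delta values.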
# [4] = biological target: Flap endonuclease 1 (Homo sapiens) (UniProt P39748); experiment: qHTS Validation Assay for the Inhibitors of Human Flap endonuclease 1 (FEN1) (AID 488816); settings: FEN1 nuclease activity, fluorogenic DNA substrate; series mostly up to 57.1 µM
# Method in brief: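 Readings taken at 0 and 15 min after starting the reaction with 50 nM (final) substrate supplied the signal. Compounds had first sat with 10 nM FEN1 reagent for 15 min at room temperature. Values come from Hill-equation concentration-response fits.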
# [5] = biological target: M-phase phosphoprotein 8 (Homo sapiens) (UniProt Q99549); experiment: qHTS Validation Assay for Inhibitors for MPP8 Chromodomain Interactions with Methylated Histone Tails (AID 488949); settings: AlphaScreen MPP8 binding to H3K9me3 peptide; series mostly up to 57.1 µM; further: nearly all actives have a fitted effect of over 55% in size; further: potency means the concentration at half of the fitted maximal effect
# Method in brief: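 MPP8 (50 nM) was pre-bound to 50 nM biotinylated H3(1-18)K9me3 peptide in PBS pH 7.4 with 0.01% Tween-20. Compounds were then added for 30 min at room temperature, and complex disruption was read by AlphaScreen with streptavidin donor and nickel-chelate acceptor beads.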
# [6] = biological target: Chromobox protein homolog 1 (Homo sapiens) (UniProt P83916); experiment: qHTS Validation Assay for Inhibitors of HP1-beta Chromodomain Interactions with Methylated Histone Tails (AID 488953); settings: HP1-beta chromodomain / methylated histone peptide binding assay; series mostly up to 114 µM; further: nearly all actives have a fitted effect of over 50% in size; further: potency means the concentration at half of the fitted maximal effect
# Method in brief: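 50 nM HP1-beta + 50 nM biotin-H3(1-18)K9me3, PBS pH 7.4, 0.01% Tween-20, 30 min RT; compound added, 30 min RT; AlphaScreen beads 10 ug/mL final, 30 min dark; luminescence read.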
# [7] = biological target: Methanococcus maripaludis chaperonin (MmCpn) (UniProt Q6LX38); experiment: High-Throughput Screening for Modulators of Cytosolic Chaperonin Activity: MmCpn Primary Screen (AID 488978); settings: Purified MmCpn ATPase activity, ADP HTRF detection, 10 min; series mostly up to 76.9 µM;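 further: 50 nM MmCpn enzyme hydrolysing 30 µM ATP at 37 °C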
# Method in brief: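 MmCpn at 50 nM final was preincubated 5 min at RT with compound. ATP was then added at 30 uM final for 10 min at 37 C. ADP formed was detected by Transcreener HTRF (665/590 nm).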
# [8] = biological target: Transient receptor potential cation channel subfamily V member 1 (Homo sapiens) (UniProt Q8NER1); experiment: HTS Assay for Compounds that Act as Enhancers of the Vanilloid Receptor 1 (AID 488979); settings: TRPV1-expressing cells, enhancer of channel activity, stimulated with capsaicin at EC20; series mostly up to 41.7 µM
# Method in brief: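 Calcium influx kinetics via Fluo-8 (480/520 nm) in TRPV1-expressing cells, 2000/well cultured overnight at 35.5C. Compound-alone read 3 min (agonist phase), followed by EC20 capsaicin challenge for 2 min (enhancer phase).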
# [9] = biological target: Thyrotropin receptor (Homo sapiens) (UniProt P16473); experiment: qHTS Assay for Antagonists of the Thyroid Stimulating Hormone Receptor (AID 488980); settings: TSHR-expressing cells, cAMP antagonist read-out; series mostly up to 57.5 µM
# Method in brief: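 TSHR-transfected HEK293 cells (2000/well) in HEPES-buffered HBSS with 70 uM RO 20-1724 were stimulated with 4 nM TSH (EC80, final) in the presence of compound. cAMP was measured by HTRF competition after lysis and 30 min at RT.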
# [10] = biological target: D(1A) dopamine receptor (Homo sapiens) (UniProt P21728); experiment: HTS Assay for Allosteric Agonists of the Human D1 Dopamine Receptor: Primary Screen for Agonists (AID 488981); settings: Inducible HEK293 T-REx D1 cells, calcium-flux fluorescence, 180 s kinetic; series mostly up to 41.8 µM
# Method in brief: (§1)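 Calcium flux in an inducible, force-coupled HEK293 Trex D1 line (overnight at 30 C): agonist mode is the 180 s kinetic read after compound; potentiator mode is the following 180 s read after dopamine at EC20.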
# [11] = biological target: D(1A) dopamine receptor (Homo sapiens) (UniProt P21728); experiment: HTS Assay for Allosteric Agonists of the Human D1 Dopamine Receptor: Primary Screen for Potentiators (AID 488982); settings: HEK293 T-REx D1 inducible cells, calcium flux, kinetic fluorescence; series mostly up to 8.37 µM
# Method in brief: as §1
# [12] = biological target: D(1A) dopamine receptor (Homo sapiens) (UniProt P21728); experiment: HTS Assay for Allosteric Agonists of the Human D1 Dopamine Receptor: Primary Screen for Antagonists (AID 488983); settings: D1 receptor cell assay, antagonist mode, qHTS titration; series mostly up to 41.8 µM;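 further: calcium flux response to an EC80 dopamine challenge measured with no-wash dye; nearly all actives have a fitted effect of over 65% in size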; further: potency means the concentration at half of the fitted maximal effect
# Method in brief: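 Cells are induced with tetracycline and incubated overnight at 30 C, then loaded with calcium dye for 30 to 90 minutes at room temperature. Compound addition is followed by a 180 s read, then an EC80 dopamine addition and another 180 s read.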
# [13] = Validation screen for small molecules that induce genotoxicity in human embryonic kidney (HEK293T) cells expressing luciferase-tagged ELG1 (AID 493106); settings: luminescence; series mostly up to 46.1 µM
# Method in brief: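 Luminescence from an ELG1-luciferase fusion serves as the read-out, rising when genetic stress elevates ELG1 protein. HEK293T reporter cells (2,000 per well) received 23 nL compound, incubated 16 hr at 37 °C, then ONE-Glo for 30 min at room temperature.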
# [14] = biological target: ATPase family AAA domain-containing protein 5 (Homo sapiens) (UniProt Q96QE3); experiment: Validation screen for small molecules that inhibit ELG1-dependent DNA repair in human embryonic kidney (HEK293T) cells expressing luciferase-tagged ELG1 (AID 493107); settings: HEK293T ELG1-luciferase level, luminescence, 5-fluorouridine co-treatment, 16 h; series mostly up to 46.1 µM;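 further: cells co-treated with the DNA-damaging agent 5-fluorouridine alongside compound; inhibitors lower the ELG1-luciferase luminescence signal; nearly all actives have a fitted effect of over 70% in size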
# Method in brief: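 Luminescence from ONE-Glo, developed 30 min at room temperature, served as read-out of ELG1-luciferase levels. Beforehand, reporter HEK293T cells received 5-fluorouridine plus test compound for 16 hr at 37 °C.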
# [15] = biological target: Thyrotropin-releasing hormone receptor (Homo sapiens) (UniProt P34981); experiment: qHTS for Small Molecule Agonists and Allosteric Enhancers of Human TRH Receptor: Validation Screen for Agonists (AID 493127;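 active means calcium activation more than 3 SD above the typical response in the agonist read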;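 further: intracellular calcium rise by fluo-8 fluorescence before TRH EC20 addition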); settings: TRH receptor agonist cell assay; at 2 µM; stronger effect = higher value
# Method in brief: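 Cells 2000/well, 10% FCS, 18 h 33.5C/5% CO2 → fluo-8 Ca dye, RT 30 min–1.5 h → FDSS baseline 10 × 1 s → compound added → 230 cycles (1 s/cycle) agonist mode. TRH controls.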
# [16] = Nrf2 qHTS screen for inhibitors: Validation (AID 493153; active means well fitted inhibition curve with a large enough effect in the main read-out, with a control signal flat, not every such curve was filed as active); settings: A549 ARE-Fluc reporter, 18-24 h; Potency: luciferase luminescence; viability change: measured here: cytotoxicity max response; luciferase luminescence, at 46.1 µM (top of the series)
# Method in brief: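 Luminescence from an ARE-firefly luciferase reporter in A549 cells gives Nrf2 inhibition; an earlier CellTiter-Fluor fluorescent read flags cytotoxicity. Cells in 5% FBS OPTI-MEM received compound dilution series for 18-24 h at 37°C.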
# [17] = qHTS for Inhibitors of Cell Surface uPA Generation: Validation Assay (AID 493164); settings: mouse cells, plasminogen activation; series mostly up to 38.3 µM
# Method in brief: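 RAW 264.7 cells (4000/well) were plated overnight, then exposed for 18 h at 37 C, 5% CO2 to compounds in a 7-point 1:5 titration (2.45 nM–38.3 uM final). Intracellular ATP was read by ATP-Lite luminescence.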
# [18] = biological target: Galactokinase (Homo sapiens) (UniProt P51570); experiment: qHTS Validation Assay for Inhibitors of Human Galactokinase (GALK) (AID 493189); settings: purified human GALK enzyme activity, qHTS 7-point titration; series mostly up to 57.5 µM
# Method in brief: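 GALK (5 nM) with 35 uM ATP and 100 uM galactose in HEPES pH 8.0 with MgCl2, NaCl, DTT and BSA. Reaction ran 1 h at room temperature. Residual ATP read by Kinase-Glo Plus luminescence.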
# [19] = biological target: ATP-dependent 6-phosphofructokinase (Trypanosoma brucei brucei) (UniProt O15648); experiment: qHTS Assay to Find Inhibitors of T. brucei phosphofructokinase: hit validation (AID 492961);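 further: luminescence reports ADP formed as PFK phosphorylates fructose-6-phosphate with ATP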; settings: T. brucei PFK, ADP-Glo luminescence; series mostly up to 51.4 µM
# Method in brief: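 ADP-Glo luminescence read-out of ADP formed by 1.25 nM PFK from 0.1 mM ATP and 0.5 mM F6P (TEA pH 8.0, 45 min, RT). Compounds titrated; activity normalized to no-enzyme and full-enzyme controls.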
# Sequence of Thyrotropin-releasing hormone receptor (Homo sapiens) (P34981 whole entry, looked up): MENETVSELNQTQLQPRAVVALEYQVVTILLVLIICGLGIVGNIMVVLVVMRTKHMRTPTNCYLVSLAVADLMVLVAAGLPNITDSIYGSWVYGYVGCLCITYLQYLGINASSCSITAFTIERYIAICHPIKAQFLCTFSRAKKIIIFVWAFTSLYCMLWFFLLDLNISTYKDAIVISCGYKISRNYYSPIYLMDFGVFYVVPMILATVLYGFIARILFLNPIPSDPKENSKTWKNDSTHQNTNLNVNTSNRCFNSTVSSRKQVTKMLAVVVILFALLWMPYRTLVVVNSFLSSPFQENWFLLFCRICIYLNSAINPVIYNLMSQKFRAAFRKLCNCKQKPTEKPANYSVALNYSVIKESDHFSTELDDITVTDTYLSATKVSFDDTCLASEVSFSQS
# Sequence of Galactokinase (Homo sapiens) (P51570 whole entry, looked up): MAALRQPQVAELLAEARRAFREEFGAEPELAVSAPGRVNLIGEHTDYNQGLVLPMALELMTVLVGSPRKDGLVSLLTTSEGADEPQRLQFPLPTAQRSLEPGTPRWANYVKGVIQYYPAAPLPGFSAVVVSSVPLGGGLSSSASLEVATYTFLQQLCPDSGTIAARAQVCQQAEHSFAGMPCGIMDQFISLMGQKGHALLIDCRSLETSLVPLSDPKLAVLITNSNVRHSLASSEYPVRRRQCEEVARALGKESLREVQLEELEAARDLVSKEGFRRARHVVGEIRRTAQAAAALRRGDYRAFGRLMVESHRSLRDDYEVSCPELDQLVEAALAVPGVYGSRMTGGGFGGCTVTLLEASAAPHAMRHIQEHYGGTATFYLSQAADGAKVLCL
# Sequence of Thyrotropin receptor (Homo sapiens) (P16473 whole entry, looked up): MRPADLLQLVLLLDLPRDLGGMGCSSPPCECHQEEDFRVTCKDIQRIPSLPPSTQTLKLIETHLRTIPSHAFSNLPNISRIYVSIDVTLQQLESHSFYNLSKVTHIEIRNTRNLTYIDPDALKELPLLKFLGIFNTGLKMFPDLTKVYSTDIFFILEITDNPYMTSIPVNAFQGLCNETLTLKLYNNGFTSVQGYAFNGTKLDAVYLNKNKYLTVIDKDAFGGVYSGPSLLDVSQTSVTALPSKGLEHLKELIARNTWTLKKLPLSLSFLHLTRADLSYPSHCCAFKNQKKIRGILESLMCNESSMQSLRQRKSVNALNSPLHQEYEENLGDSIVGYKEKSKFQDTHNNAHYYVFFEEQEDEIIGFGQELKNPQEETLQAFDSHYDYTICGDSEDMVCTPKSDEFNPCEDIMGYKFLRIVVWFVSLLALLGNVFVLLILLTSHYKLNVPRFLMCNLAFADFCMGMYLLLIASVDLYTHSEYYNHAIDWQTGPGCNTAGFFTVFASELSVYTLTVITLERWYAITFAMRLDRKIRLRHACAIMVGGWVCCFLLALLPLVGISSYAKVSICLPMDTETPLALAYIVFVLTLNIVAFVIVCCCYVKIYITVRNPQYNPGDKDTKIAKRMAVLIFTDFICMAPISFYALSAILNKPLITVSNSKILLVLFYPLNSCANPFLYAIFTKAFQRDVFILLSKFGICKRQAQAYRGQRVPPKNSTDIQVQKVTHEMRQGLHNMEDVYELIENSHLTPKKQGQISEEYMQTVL
# Sequence of Chromobox protein homolog 1 (Homo sapiens) (P83916 whole entry, looked up): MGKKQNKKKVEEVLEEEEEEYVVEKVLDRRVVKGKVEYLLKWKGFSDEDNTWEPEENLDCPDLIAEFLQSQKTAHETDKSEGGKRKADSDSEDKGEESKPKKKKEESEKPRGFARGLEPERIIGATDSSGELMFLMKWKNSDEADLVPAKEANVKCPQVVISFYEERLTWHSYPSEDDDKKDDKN
# Sequence of Thioredoxin reductase 1, cytoplasmic (Rattus norvegicus) (O89049 whole entry, looked up): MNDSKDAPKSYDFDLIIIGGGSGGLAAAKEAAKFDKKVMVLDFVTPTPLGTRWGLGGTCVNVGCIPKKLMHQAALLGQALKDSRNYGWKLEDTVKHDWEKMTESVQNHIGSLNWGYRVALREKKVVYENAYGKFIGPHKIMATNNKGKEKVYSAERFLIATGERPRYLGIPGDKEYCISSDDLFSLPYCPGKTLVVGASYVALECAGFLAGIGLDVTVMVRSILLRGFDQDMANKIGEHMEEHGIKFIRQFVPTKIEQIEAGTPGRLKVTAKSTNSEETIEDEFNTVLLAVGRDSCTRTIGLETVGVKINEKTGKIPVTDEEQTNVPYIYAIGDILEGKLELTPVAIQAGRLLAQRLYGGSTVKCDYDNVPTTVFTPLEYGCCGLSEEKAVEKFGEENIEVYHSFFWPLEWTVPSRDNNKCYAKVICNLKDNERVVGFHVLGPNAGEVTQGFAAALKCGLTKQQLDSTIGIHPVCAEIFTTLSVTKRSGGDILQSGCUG
# Sequence of M-phase phosphoprotein 8 (Homo sapiens) (Q99549 whole entry, looked up): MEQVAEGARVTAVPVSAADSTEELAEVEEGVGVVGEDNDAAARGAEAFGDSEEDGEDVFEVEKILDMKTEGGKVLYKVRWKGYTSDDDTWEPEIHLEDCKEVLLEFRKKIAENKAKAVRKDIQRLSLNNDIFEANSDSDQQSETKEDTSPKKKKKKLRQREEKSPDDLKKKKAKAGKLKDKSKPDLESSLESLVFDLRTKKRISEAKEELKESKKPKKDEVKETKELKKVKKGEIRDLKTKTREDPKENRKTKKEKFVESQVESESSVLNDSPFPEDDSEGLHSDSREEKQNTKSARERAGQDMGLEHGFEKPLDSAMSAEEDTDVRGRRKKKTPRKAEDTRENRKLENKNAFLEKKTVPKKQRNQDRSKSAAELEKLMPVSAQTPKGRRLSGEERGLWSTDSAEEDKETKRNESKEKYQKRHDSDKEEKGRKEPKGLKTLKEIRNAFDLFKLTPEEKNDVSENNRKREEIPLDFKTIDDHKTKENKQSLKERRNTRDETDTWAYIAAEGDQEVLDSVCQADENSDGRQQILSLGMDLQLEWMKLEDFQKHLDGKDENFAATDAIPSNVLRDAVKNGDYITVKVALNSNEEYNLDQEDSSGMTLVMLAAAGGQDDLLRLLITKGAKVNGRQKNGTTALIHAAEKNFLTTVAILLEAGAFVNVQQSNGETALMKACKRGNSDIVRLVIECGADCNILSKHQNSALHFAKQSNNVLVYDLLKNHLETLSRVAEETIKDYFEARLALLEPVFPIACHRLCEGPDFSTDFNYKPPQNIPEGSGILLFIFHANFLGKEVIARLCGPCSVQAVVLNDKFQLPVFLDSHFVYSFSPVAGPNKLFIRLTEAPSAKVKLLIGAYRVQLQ
# Sequence of D(1A) dopamine receptor (Homo sapiens) (P21728 whole entry, looked up): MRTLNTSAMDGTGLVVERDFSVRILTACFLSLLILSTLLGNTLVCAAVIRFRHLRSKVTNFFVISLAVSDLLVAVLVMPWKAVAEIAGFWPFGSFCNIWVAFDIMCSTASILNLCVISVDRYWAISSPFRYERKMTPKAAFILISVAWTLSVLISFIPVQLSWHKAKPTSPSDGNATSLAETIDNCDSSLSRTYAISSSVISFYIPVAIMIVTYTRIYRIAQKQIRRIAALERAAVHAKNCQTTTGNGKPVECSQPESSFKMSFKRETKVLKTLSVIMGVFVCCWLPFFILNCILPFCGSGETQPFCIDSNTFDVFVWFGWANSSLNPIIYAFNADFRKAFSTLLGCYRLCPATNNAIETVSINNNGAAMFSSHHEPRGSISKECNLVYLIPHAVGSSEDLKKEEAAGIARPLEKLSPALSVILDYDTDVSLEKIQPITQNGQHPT
# Sequence of Transient receptor potential cation channel subfamily V member 1 (Homo sapiens) (Q8NER1 whole entry, looked up): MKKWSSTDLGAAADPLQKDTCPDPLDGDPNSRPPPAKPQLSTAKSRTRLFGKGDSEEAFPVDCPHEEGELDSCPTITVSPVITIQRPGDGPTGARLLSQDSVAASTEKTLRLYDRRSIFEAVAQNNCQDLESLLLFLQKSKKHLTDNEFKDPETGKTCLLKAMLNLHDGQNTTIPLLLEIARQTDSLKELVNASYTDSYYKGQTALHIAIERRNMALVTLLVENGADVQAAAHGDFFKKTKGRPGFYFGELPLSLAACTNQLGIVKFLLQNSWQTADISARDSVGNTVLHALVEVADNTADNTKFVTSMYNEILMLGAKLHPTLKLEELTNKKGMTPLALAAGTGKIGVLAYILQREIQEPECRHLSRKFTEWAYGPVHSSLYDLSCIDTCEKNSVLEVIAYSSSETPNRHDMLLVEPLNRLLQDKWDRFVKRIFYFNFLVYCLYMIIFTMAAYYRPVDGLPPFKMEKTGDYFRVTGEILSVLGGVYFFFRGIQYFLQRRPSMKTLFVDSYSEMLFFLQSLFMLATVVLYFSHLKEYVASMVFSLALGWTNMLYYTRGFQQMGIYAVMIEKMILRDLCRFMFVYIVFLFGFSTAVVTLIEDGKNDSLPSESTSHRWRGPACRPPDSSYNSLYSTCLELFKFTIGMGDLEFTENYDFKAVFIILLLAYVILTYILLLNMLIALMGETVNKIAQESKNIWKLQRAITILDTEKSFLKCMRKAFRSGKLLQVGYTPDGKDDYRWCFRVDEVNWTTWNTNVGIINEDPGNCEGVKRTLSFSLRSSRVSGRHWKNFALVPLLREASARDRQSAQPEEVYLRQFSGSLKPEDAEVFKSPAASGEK
# Sequence of Flap endonuclease 1 (Homo sapiens) (P39748 whole entry, looked up): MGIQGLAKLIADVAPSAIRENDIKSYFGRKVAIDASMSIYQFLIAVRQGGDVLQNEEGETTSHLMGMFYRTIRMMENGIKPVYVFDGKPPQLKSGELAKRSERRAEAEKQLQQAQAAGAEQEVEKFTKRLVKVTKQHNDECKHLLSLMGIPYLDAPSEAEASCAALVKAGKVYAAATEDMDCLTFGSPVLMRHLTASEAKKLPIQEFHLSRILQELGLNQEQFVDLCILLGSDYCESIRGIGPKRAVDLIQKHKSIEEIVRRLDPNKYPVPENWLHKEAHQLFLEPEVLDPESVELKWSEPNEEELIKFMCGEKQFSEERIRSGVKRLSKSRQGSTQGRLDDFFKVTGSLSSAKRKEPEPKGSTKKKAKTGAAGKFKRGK
SMILES,Potency [1],Potency [2],Potency [3],Potency [4],Potency [5],Potency [6],outcome [7],outcome [8],outcome [9],Potency [10],Potency [11],Potency [12],Potency [13],Potency [14],activation [15],Potency [16],viability change [16] [%],outcome [17],Potency [18],outcome [19]
NC(=O)C(=O)O,inactive,inactive,inactive,inactive,inactive,inactive,inactive,inactive,inactive,inactive,inactive,inactive,inactive,inactive,1% (inactive),inactive,4.28,inactive,inactive,
CCCN(CC1CC1)c1nc(C)nc(Nc2c(Cl)cc(Cl)cc2Cl)c1Cl,2.62 µM (active),inactive,inactive,inactive,inactive,inactive,,inactive,inactive,inactive,inactive,inactive,inactive,inactive,-7.44% (inactive),inactive,7.51,inactive,inactive,
COC1=C(OC)C(=O)c2ccccc2C1=O,inactive,inactive,inactive,inactive,inactive,inactive,inactive,inactive,inactive,inactive,inactive,inactive,inactive,,,,,inactive,inactive,
Fc1ccc(C(OCCCc2cnc[nH]2)c2ccc(F)cc2)cc1,6.57 µM (active),inactive,inactive,inactive,50.1 µM (active),39.8 µM (active),inactive,inactive,inactive,inactive,inactive,inactive,inactive,inactive,,inactive,0.0521,inactive,inactive,
CN1CCC[C@H]1c1cccnc1,inactive,inactive,inactive,inactive,inactive,,inactive,inactive,,inactive,,inactive,inactive,inactive,0.5% (inactive),inactive,-3.72,inactive,inactive,
CN(C)C(N)=NCCC[C@H](N)C(=O)O,inactive,inactive,inactive,inactive,inactive,inactive,inactive,inactive,inactive,,inactive,inactive,inactive,,0.188% (inactive),inactive,-5.79,inactive,inactive,
O=C1NC(O)=NC1(c1ccccc1)c1ccccc1,inactive,inactive,inactive,inactive,inactive,inactive,inactive,inactive,inactive,inactive,inactive,inactive,inactive,inactive,0.125% (inactive),,,,inactive,
N[C@@H](CC(=O)O)C(=O)O,inactive,inactive,inactive,inactive,inactive,inactive,,inactive,inactive,inactive,inactive,inactive,inactive,inactive,1.19% (inactive),inactive,-0.666,inactive,inactive,
C#CCN1C(C)=C(C(=O)OC)C(c2cccc([N+](=O)[O-])c2)C(C(=O)OCC)=C1C (configuration not stated),11.7 µM (active),,inactive,inactive,inactive,,inactive,inactive,inactive,inactive,,inactive,inactive,,-10.2% (inactive),inactive,-0.517,inactive,inactive,
O=C(O)/C=C/C(O)c1ccc(Cl)cc1 (configuration not stated),inactive,inactive,,inactive,inactive,inactive,inactive,inactive,inactive,inactive,,inactive,inactive,inactive,0.125% (inactive),inactive,2.66,inactive,inactive,inactive
S=C(S)OC1CC2CC1C1CCCC21 (configuration not stated),inactive,inactive,inactive,,inactive,39.8 µM (active),inactive,inactive,inactive,inactive,,inactive,inactive,,,inactive,5.78,inactive,inactive,
CCCCCCCC/C=C\CCCCCCCC(=O)NCCO,2.62 µM (active),inactive,,inactive,inactive,inactive,inactive,inactive,inactive,inactive,inactive,,inactive,,1.25% (inactive),inactive,1.03,inactive,inactive,
CN(C)c1nc(N)c(C(=O)N=C(N)N)nc1Cl,inactive,inactive,inactive,,inactive,inactive,inactive,inactive,inactive,inactive,inactive,inactive,inactive,,0.625% (inactive),inactive,1.27,inactive,inactive,
Clc1ccc(N2CCN(Cc3c[nH]c4ncccc34)CC2)cc1,inactive,inactive,inactive,,inactive,,inactive,inactive,inactive,inactive,inactive,,inactive,inactive,2.19% (inactive),inactive,-2.66,inactive,inactive,
COc1cccc(OC)c1OCCNCC1COc2ccccc2O1 (configuration not stated),inactive,inactive,inactive,,inactive,inactive,inactive,inactive,inactive,inactive,inactive,0.316 µM (active),inactive,inactive,-3.69% (inactive),inactive,4.98,inactive,inactive,
